L major viab = Leishmania major promastigote growth inhibition, primary screen. Leishmania major promastigotes, resazurin fluorescence viability. inhibition, % at 10 µM. 200,000 compounds, 9% hits; in the data active = inhibition above about 50%;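 also: promastigotes grown with compound for 44 hours at 28 °C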
WT yeast gro inh = growth inhibition of WT strain, primary screen, mitochondrial fusion inhibitor project, WT and mutant strains, chemical genetic | 190,000 compounds, 2.1% hits | inhibition, % at 10 µM | mitochondrial fusion phenotypic screen; in the data active = inhibition above about 58%; tested in S. cerevisiae
RAM inhibit = inhibitors of the yeast RAM network, primary screen, dse1pr::URA3 reporter, 5-FOA selection; AID 868, 2007; 190,000 compounds, 1.8% hits; S. cerevisiae dse1pr::URA3 reporter, 5-FOA growth OD615, 2 d; analog-sensitive cbk1-as2 kinase mutant strain; inhibition, % at 50 µM;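 active = inhibition above a set limit, 3 SD over mean compound inhibition, cut at about 8.4% in these data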;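 also: 0% = DMSO-only wells with no growth and 100% = 10 µM 1-NA-PP1 full growth; inhibition rescues growth on 5-FOA so higher OD means more RAM inhibition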
CHOP inhibitor = inhibitors of CHOP promoter induction, primary screen, cell-based, unfolded protein response, luciferase reporter; CHO-K1 CHOP-promoter luciferase, tunicamycin-induced, 15-18 h; inhibition, % at 10 µM; 220,000 compounds, 3.8% hits; AID 2732, 2010;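 active = compounds that reduced the stress-induced luciferase reporter signal by more than about 70% of percent inhibition, limit read from the data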;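 also: 0% = tunicamycin plus vehicle and 100% = wells without tunicamycin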
An asterisk follows results filed as active. Hits are enriched below; roughly 13% of the tested compounds scored in any of these assays.

How did CNCCC1Sc2ccccc2Oc2ccccc21 (stereo unspecified) do in these assays?
L major viab: 95*; WT yeast gro inh: 5; RAM inhibit: 2; CHOP inhibitor: -9

What do the screens show for `C=CCn1c(SCC(=O)Nc2ccccc2-c2ccccc2)nc2cc(C(=O)O)ccc2c1=O`?
L major viab: 2; WT yeast gro inh: -18; RAM inhibit: 6; CHOP inhibitor: -15

How did COc1ccc(C(=O)OCn2nnc3ccccc3c2=O)cc1OC do in these assays?
L major viab: 1; WT yeast gro inh: 0; RAM inhibit: 8.8*; CHOP inhibitor: -11

How did CC1=CC(C)(C)Nc2ccc(OC(=O)C(C)N3C(=O)c4ccccc4C3=O)cc21 (stereo unspecified) do in these assays?
L major viab: 101*; WT yeast gro inh: 6; RAM inhibit: 3; CHOP inhibitor: -27

Results for COc1ccc2sc(N(CCCN(C)C)C(=O)c3nc4ccccc4s3)nc2c1 ?
L major viab: -1; WT yeast gro inh: 9; RAM inhibit: 0; CHOP inhibitor: 34

How did COc1ccc(OC)c(NC(=O)CCC(=O)N(Cc2ccc(OC)c(OC)c2)c2nccs2)c1 do in these assays?
L major viab: -4; WT yeast gro inh: -2; RAM inhibit: -1; CHOP inhibitor: 6

Results for Clc1ccc(OCCCn2cncn2)cc1Cl ?
L major viab: 100*; WT yeast gro inh: -9; RAM inhibit: 1; CHOP inhibitor: 21

Results for CCN(CC(=O)Nc1cc(Cl)ccc1OC)CC(=O)NC1CCS(=O)(=O)C1 (stereo unspecified) ?
CHOP inhibitor: 8

How did O=C1c2ccccc2C(=O)N1CCC1=CCCCC1 do in these assays?
L major viab: 0; WT yeast gro inh: -4; RAM inhibit: 0; CHOP inhibitor: 52

How did CCN(CC)CCN(Cc1cc2cc(C)ccc2[nH]c1=O)C(=S)NCc1ccco1 do in these assays?
L major viab: 61*; WT yeast gro inh: -6; RAM inhibit: -1; CHOP inhibitor: 9

What do the screens show for `CC1(C)CC(=O)C2=C(C1)NC1=C(C(=O)c3ccccc31)C2c1cccnc1` (stereo unspecified)?
L major viab: 25; WT yeast gro inh: 2; RAM inhibit: 1; CHOP inhibitor: 27

What do the screens show for `Cc1cc(C(F)(F)F)c(C#N)c(N2CCOCC2)n1`?
L major viab: -7; WT yeast gro inh: 0; RAM inhibit: 0; CHOP inhibitor: 22

What do the screens show for `O=C(OCc1cccc(F)c1)c1ccc2c(c1)-c1ccccc1C2=O`?
L major viab: -5; WT yeast gro inh: 7; RAM inhibit: 8; CHOP inhibitor: 44

What do the screens show for `CNC(=S)N(Cc1ccc(OC)cc1)C1CC(=O)N(c2ccc(Cl)cc2)C1=O` (stereo unspecified)?
L major viab: 52*; WT yeast gro inh: -3; RAM inhibit: 0; CHOP inhibitor: -1

What do the screens show for `CCCCOc1ncnc2c1[nH]c1ccccc12`?
L major viab: 57*; WT yeast gro inh: 1; RAM inhibit: -1

Results for Cc1ccc(-c2nc(N)sc2CC(=O)OCC(=O)NCCC(C)C)cc1 ?
L major viab: 60*; WT yeast gro inh: -8; RAM inhibit: -1; CHOP inhibitor: 18

How did COc1ccc(CNc2nc(NCc3ccc(OC)c(OC)c3)n(C(=O)c3cccs3)n2)cc1OC do in these assays?
L major viab: 97*; WT yeast gro inh: 15; RAM inhibit: 4; CHOP inhibitor: 21

Results for Cc1cc(C)nc(N/N=C/c2ccccc2Cl)n1 ?
CHOP inhibitor: -1

What do the screens show for `Cc1nn2c(=O)c3c4c(sc3nc2n1-c1ccccc1)COC(C)(C)C4`?
CHOP inhibitor: -2

What do the screens show for `O=S(=O)(Cc1ccccc1)N1CCN(C2Cc3ccccc3C2)CC1`?
L major viab: 52*; WT yeast gro inh: 6; RAM inhibit: 1; CHOP inhibitor: -7

What do the screens show for `COCCOn1c(SCCOC)nc2ccccc2c1=O`?
CHOP inhibitor: -6

How did Cc1ccc(C)c(NC(=S)NC(NC(=O)OCc2ccccc2)C(Cl)(Cl)Cl)c1 (stereo unspecified) do in these assays?
L major viab: 58*; WT yeast gro inh: -9; RAM inhibit: 1; CHOP inhibitor: 92*

Results for CC(C)CNC(=O)N1c2ccccc2Sc2ccccc21 ?
CHOP inhibitor: -4

How did Cc1cccc(NCc2nc3ccccc3n2Cc2ccccc2)c1 do in these assays?
L major viab: 30; WT yeast gro inh: 75*; RAM inhibit: 2; CHOP inhibitor: 55

How did CC(=O)Nc1ccc(S(=O)(=O)N(Cc2ccco2)CC2CCCO2)cc1 (stereo unspecified) do in these assays?
L major viab: -3; WT yeast gro inh: 0; RAM inhibit: 1; CHOP inhibitor: 9

How did CCOC(=O)C1CCN(CC(=O)Nc2c(C(=O)OC)[nH]c3cccc(Cl)c23)CC1 do in these assays?
L major viab: -3; WT yeast gro inh: 12; RAM inhibit: 0; CHOP inhibitor: 25

How did CC(NCC(O)COCCC12CC3CC(CC(C3)C1)C2)c1ccccc1 (stereo unspecified) do in these assays?
L major viab: 100*; WT yeast gro inh: 76*; RAM inhibit: -1; CHOP inhibitor: 58

What do the screens show for `O=C(Nc1c(S(=O)(=O)c2ccc(Cl)cc2)csc1Br)c1ccccc1Cl`?
CHOP inhibitor: 10

Results for CCN(CC)CCN(Cc1cc2cc(C)cc(C)c2[nH]c1=O)C(=S)NCc1ccco1 ?
L major viab: 38; WT yeast gro inh: 2; RAM inhibit: 1; CHOP inhibitor: 29

Results for O=[N+]([O-])c1ccccc1-c1cc(-c2ccccc2O)n[nH]1 ?
L major viab: 58*; WT yeast gro inh: 3; RAM inhibit: -1; CHOP inhibitor: 8

What do the screens show for `CC(C)(C)c1ccc(-c2nc(-c3ccncc3)no2)cc1`?
L major viab: -9; WT yeast gro inh: 62*; RAM inhibit: -2; CHOP inhibitor: 82*

What do the screens show for `CC1CCN(CCC(=O)Nc2ccc(Cl)cc2)CC1`?
L major viab: 4; WT yeast gro inh: -26; RAM inhibit: 0; CHOP inhibitor: -6

What do the screens show for `CCN1CCN(C2=C(Cl)C(=O)N(Cc3ccccc3)C2=O)CC1`?
L major viab: 92*; WT yeast gro inh: -13; RAM inhibit: 5; CHOP inhibitor: 36

Results for CCC(C)C(=O)Nc1cccc(SC)c1 (stereo unspecified) ?
L major viab: 9; WT yeast gro inh: -23; RAM inhibit: 0; CHOP inhibitor: -14

What do the screens show for `CC1=CC2CC1C1C(=O)N(c3ccc(S(=O)(=O)Nc4nc(C)cc(C)n4)cc3)C(=O)C21` (stereo unspecified)?
L major viab: 52*; WT yeast gro inh: -4; RAM inhibit: 9.8*; CHOP inhibitor: 32

Results for CC1=CC(C)C2(CO)COC(c3ccc(O)cc3)C1C2C (stereo unspecified) ?
L major viab: 6; WT yeast gro inh: 7; RAM inhibit: 0; CHOP inhibitor: 7

How did O=C(O)c1ccc(N/N=C/c2ccc(F)c(F)c2)cc1 do in these assays?
L major viab: 4; WT yeast gro inh: -22; RAM inhibit: -2; CHOP inhibitor: -19
